Assay outcomes from PubChem.
An excerpt weighted towards active compounds, which were near 28% of everything screened.
CYP2C19 act: cytochrome P450 2C19 (human) activation; recombinant CYP2C19, luciferin-H EGE luminescence; hits give high values; 0 = fully inhibited enzyme, 1 = untreated enzyme; P33261; activation factor at 5 µM; 96,000 tested, under 10 active; AID 1025;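 active means activation factor of at least 2 at 5 µM in the primary screen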;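 further: 0 = wells with 2.5 mM tranylcypromine and 1 = vehicle-only wells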
CYP2C19 inh: inhibitors of human CYP2C19; CYP2C19 Supersomes, luciferin-H EGE luminescence, 30 min; 96,000 tested, 21% active; inhibition, % at 5 µM;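 active means CYP2C19 inhibition above a set limit at 5 µM in the primary screen, cut at about 50% in these data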;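 further: plate controls were negative control wells for no effect and 2.5 mM tranylcypromine positive control for full effect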
Mac1 fbg inh: CD11b/CD18-fibrinogen binding inhibition | AID 1497 | inhibition, % at 10 µM | 93,000 tested, 0.54% active | P05107+P11215 | K562 CD11b/CD18 adhesion to fibrinogen, ATPlite luminescence; Mn2+ added to activate the integrin;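 active means primary inhibition of 50% or more at 10 µM, then 40% or more on retest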
CYP2C9 act: CYP2C9 (human) activation. P11712. recombinant CYP2C9, luciferin-H conversion, luminescence; hits give high values; factor 1 = untreated enzyme, 0 = blocked. activation factor at 5 µM. 96,000 tested, 1.4% active. AID 1024;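 active means activation factor of 2 or more for CYP2C9 at a 5 µM dose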;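 further: 0 = sulfaphenazole-blocked wells and 1 = vehicle-only wells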
Target sequence (P11712 whole entry, looked up): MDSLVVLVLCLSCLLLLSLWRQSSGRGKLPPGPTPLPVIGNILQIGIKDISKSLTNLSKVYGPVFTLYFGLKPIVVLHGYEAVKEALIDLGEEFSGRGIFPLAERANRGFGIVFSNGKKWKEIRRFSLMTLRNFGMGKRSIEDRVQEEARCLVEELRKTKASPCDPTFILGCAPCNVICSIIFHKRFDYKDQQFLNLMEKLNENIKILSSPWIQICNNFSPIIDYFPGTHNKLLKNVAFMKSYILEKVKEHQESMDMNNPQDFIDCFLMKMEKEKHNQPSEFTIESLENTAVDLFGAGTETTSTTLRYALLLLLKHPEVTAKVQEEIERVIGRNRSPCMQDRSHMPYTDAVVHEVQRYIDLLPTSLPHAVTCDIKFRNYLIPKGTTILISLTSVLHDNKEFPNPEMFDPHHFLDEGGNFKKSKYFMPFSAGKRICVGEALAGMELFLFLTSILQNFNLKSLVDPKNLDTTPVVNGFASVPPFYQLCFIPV
Mac1 fbg enh: enhancers of human CD11b/CD18 binding to fibrinogen | P05107+P11215 | K562 CD11b/CD18 adhesion to fibrinogen, ATPlite luminescence | activation, % at 10 µM | 93,000 tested, 0.07% active;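 active means 10 µM primary screen giving 50% or more activity, confirmed by 40% or more on retest at that dose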
CYP2C9 inh: inhibitors of human CYP2C9; 96,000 tested, 20% active; inhibition, % at 5 µM; AID 777; CYP2C9 Supersomes, luciferin-H conversion, luminescence; P11712;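 active means blocking of liver enzyme CYP2C9 beyond about 50% at 5 µM, limit read from the data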
* hit, by the source's call; / = no result given.

SMILES	CYP2C19 act	CYP2C19 inh	Mac1 fbg inh	CYP2C9 act	Mac1 fbg enh	CYP2C9 inh
CCOC(=O)N1CCN(c2cc(=O)n(-c3ccc(OCC)cc3)c(=O)[nH]2)CC1	1	2	-8	1	-1	-3
CCCc1nn(-c2cc(Cl)ccc2OC)c2c1C(=O)CCC2	0.4	59*	8	0.6	-9	42
Cc1ccc(S(=O)(=O)N/N=C/c2cn(C)nc2C)cc1	0.5	51*	-13	0.4	-3	64*
O=C1c2ccccc2C(=O)N1CCc1nc(-c2cccnc2)no1	0.5	51*	-21	0.7	-6	26
C=CCNC(=O)C1CCN(S(C)(=O)=O)CC1	1.1	-14	-12	1	0	-4
N#Cc1nc(-c2cccc(Cl)c2)oc1NCc1cccnc1	0	95*	7	0.1	-4	94*
Cn1c(-c2sc(=S)n(-c3ccccc3)c2N)nc2ccccc21	1.1	-9	/	1.1	/	-7
COC(=O)c1cccc(NC(=O)Cc2ccc(OC)cc2)c1C	0.1	92*	0	0.3	2	67*
CCOC(=O)N1CCN(C(=O)c2cn(-c3ccc(C)c(C)c3)c(=O)c3ccccc23)CC1	0.8	24	-13	0.4	-2	64*
N#CCCCn1c(-c2ccccc2)noc1=O	0.8	22	-2	1.2	-4	-18
CCCc1cc(=O)[nH]c(SCc2ccccc2)n1	0.5	47	-10	0.4	-3	62*
CCc1[nH]nc2c1C(c1cccnc1)C(C#N)=C(N)O2 (stereo not drawn)	1.1	-6	-4	1.1	0	-6
CC(=O)Nc1ccc(S(=O)(=O)N2CCN(C(=O)N3CCCCCC3)CC2)cc1	0.8	23	2	0.5	-6	51*
CCOC(=O)c1sc2nc(CC(=O)OC)nc(NCC(=O)OC)c2c1C	1	-2	6	1	1	-4
CCCCNc1cc(=O)n(C)c(=O)[nH]1	0.9	5	-3	0.9	-1	6
O=C(c1ccccc1)c1cc2ccc(O)cc2oc1=O	0.1	93*	/	0.2	/	80*
COc1cc([N+](=O)[O-])cc(CN2CCCCC2)c1O	1	0	-6	0.9	-2	9
O=C(Cn1c(-c2ccccc2)noc1=O)NCc1ccccc1	0.6	41	-6	2*	-1	-98
CCOC(=O)CN(C(=O)CSc1nnc2c(n1)[nH]c1c(C)cc(C)cc12)c1ccccc1	0.9	8	-15	1	4	4
COc1ccc(NC(=O)COC(=O)CCCc2c[nH]c3ccccc23)cc1	0.2	84*	15	0.2	-7	81*
COc1ccc(N(C(=O)c2ccco2)S(=O)(=O)c2cccc([N+](=O)[O-])c2)cc1	0.9	7	-13	0.9	0	9
Cc1onc(-c2c(F)cccc2Cl)c1C(=O)NCc1ccccn1	0.4	56*	-1	0.7	5	32
Cn1c(=O)oc2cc(S(=O)(=O)NCCC(=O)NC3CCCC3)ccc21	0.9	10	40	1.1	0	-5
C=CCn1c(=O)c2c(C)c(C)sc2n2c(Nc3ccccc3)nnc12	0.9	11	-4	0.7	-3	28
Cc1cc(N2C(=O)C(O)=C(C(=O)c3ccco3)C2c2cccnc2)no1 (stereo not drawn)	1	-1	-12	0.9	1	8
SMILES	CYP2C19 act	CYP2C19 inh	Mac1 fbg inh	CYP2C9 act	Mac1 fbg enh	CYP2C9 inh
Cn1c(SCC(=O)NCCN2C(=O)CSC2=O)nc2ccccc2c1=O	0.5	46	7	0.9	-2	12
O=c1c2ccccc2[nH]c(=S)n1-c1cccc(S(=O)(=O)N2CCCC2)c1	/	/	-5	/	2	/
Cc1ccc(S(=O)(=O)Oc2ccc3c(c2)O/C(=C\c2cccnc2)C3=O)cc1	0.3	72*	-36	0.1	-3	91*
CCn1c2ccccc2c2cc(NC(=O)N3CCOCC3)ccc21	0.5	52*	14	1.4	-3	-43
Cc1c(C(=O)Nc2ccc3c(c2)OCO3)sc2ncn(CC(=O)N3CC(C)CC(C)C3)c(=O)c12 (stereo not drawn)	0.8	23	-42	0.2	3	79*
CCC(=O)c1ccc(OCC(O)Cn2c(C)nc3ccccc32)cc1 (stereo not drawn)	0.3	72*	57	0.5	-6	50*
Cc1cc(C)cc(OCCCOc2cccc3cccnc23)c1	0.1	87*	3	1.4	2	-42
COc1ccc(NC(=O)C2CSC3c4ccccc4C(=O)N23)cc1 (stereo not drawn)	0.3	70*	1	0.4	0	60*
O=C(Nc1nnc(C2CC2)s1)c1ccncc1	0.8	16	/	0.4	/	56*
O=C(CNC(=O)c1ccco1)NCC(=O)OCc1ccc(C(=O)Oc2ccc(Cl)cc2)cc1	0.9	13	2	0.4	-1	58*
CCOc1ccccc1C(=O)OCC(=O)Nc1ccc(OC(F)F)cc1	0.4	55*	12	1	0	-1
O=C(c1ccc2c(c1)OCO2)N1CCCc2ccccc21	0.2	83*	5	1	-6	4
Cc1cnc(C(=O)N2CCN(S(=O)(=O)c3ccc4ccccc4c3)CC2)cn1	0.8	23	-11	1.2	-6	-15
COc1ccc(CNC(=O)c2csc(Cc3ccccc3)n2)cc1	0.1	88*	-4	0.4	0	59*
Cc1c(Cl)c([N+](=O)[O-])nn1CC(=O)Nc1c(C)n(C)n(-c2ccccc2)c1=O	0.7	30	/	0.9	/	10
CC(NC(=O)CCSc1nc(-c2ccc3c(c2)OCO3)cc(C(F)(F)F)n1)c1ccccc1 (stereo not drawn)	0.2	81*	/	0.2	/	83*
CC(c1ccccc1F)n1cc(C(=O)NCCc2ccco2)nn1 (stereo not drawn)	0.6	35	-8	0.4	-3	58*
CCOC(=O)c1c(C(=O)OCC)c(C)n(N2C(=O)CSC2=S)c1C	0.6	44	-10	0.5	-2	53*
O=C(CCc1ccc(S(=O)(=O)N2CCCCC2)cc1)c1nnc(-c2ccccc2)o1	0.3	74*	-11	0.6	-5	41
CS(=O)(=O)N(CC(=O)N1CCN(c2ccccc2F)CC1)c1cc(C(F)(F)F)ccc1Cl	0.7	29	-5	1.8	-4	-76
CCOC(=O)CC(=O)CSc1nc(C)cc(-c2cccnc2)c1C#N	0.7	28	-8	0.3	1	73*
Cc1cccc(NS(=O)(=O)c2cc(C(=O)OC(C)C(=O)NCc3ccc4c(c3)OCO4)ccc2C)c1 (stereo not drawn)	/	/	-8	/	-2	/
Cc1c(C#N)c2ncnc(N)c2n1-c1ccccc1	0.8	15	-2	0.8	3	16
COCC(=O)Nc1cc(C(=O)Nc2ccccc2C)ccc1Cl	0.8	17	-2	0.7	-6	30
CCOC(=O)c1cnc(SCc2nc(N)nc(Nc3ccc(C)cc3)n2)nc1N	0.5	54*	6	0.5	-9	54*
Cc1nc(SCC(=O)N2c3ccccc3Sc3ccccc32)n[nH]1	0.4	60*	-6	0.6	0	36
